# Measured values as given in the supplement of paper PMC3334620.
# The full ranking holds about 33,000 sequences; the median of “E-score (-0.5 to 0.5)” is about -0.016, and the highest 2% start at about 0.31. The sample as a whole holds a higher share of the highest values than the screen did.
# Biological target: Cst6 (UniProt P40535)
# Experiment: PBM E-score (8-mer binding enrichment) (E-score (-0.5 to 0.5)); higher = stronger / more preferred TF binding
# Details: protein concentration: 200 nM; construct: GST-DNA-binding domain
# In short: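 For each ungapped eight-base word taken together with its reverse complement, the Universal PBM Analysis Suite assigned an E-score. Binding data came from GST-tagged yeast transcription factors, applied at about 100-200 nM, on universal all-10-mer Agilent arrays made double-stranded by primer extension. Fluorescent anti-GST marked bound protein, and scans were normalised with masliner.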
# UniProt P40535, sequence (P40535 whole entry): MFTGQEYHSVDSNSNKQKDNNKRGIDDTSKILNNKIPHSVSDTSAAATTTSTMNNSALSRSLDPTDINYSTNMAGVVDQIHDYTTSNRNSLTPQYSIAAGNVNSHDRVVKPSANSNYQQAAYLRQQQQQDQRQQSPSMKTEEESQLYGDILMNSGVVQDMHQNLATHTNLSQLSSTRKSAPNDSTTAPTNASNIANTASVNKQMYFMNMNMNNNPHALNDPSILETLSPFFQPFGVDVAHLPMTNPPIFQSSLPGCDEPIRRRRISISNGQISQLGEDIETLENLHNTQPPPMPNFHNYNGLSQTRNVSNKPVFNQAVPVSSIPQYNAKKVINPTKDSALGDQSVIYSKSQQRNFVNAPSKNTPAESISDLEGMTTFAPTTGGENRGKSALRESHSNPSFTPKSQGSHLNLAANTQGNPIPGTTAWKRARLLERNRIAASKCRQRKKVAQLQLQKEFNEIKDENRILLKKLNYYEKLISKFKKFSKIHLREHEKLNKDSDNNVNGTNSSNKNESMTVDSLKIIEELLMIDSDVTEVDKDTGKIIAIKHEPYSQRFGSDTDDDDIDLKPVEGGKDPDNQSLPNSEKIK
row,Sequence,PBM E-score
1,ACTGATAT,0.109
2,ATCATGAG,0.146
3,AGGCAAAT,0.164
4,ACGGCAAT,0.329
5,AGTTGACA,0.191
6,CTCATGAA,0.158
7,AATTACAT,0.318
8,ATTGATGA,0.296
9,GCCGGAGC,-0.249
10,AACGTCAT,0.489
11,ATTACGGG,0.00617
12,CACCTCGG,0.02
13,AATGACTA,0.041
14,AAGTAAAT,0.214
15,CACTAATA,0.211
16,CAACGTAG,0.0788
17,CCCGTCAG,-0.282
18,CGCTTGAC,-0.0844
19,CGTTCTTA,0.0793
20,GCGATGAC,0.413
21,ATTGAGCC,0.197
22,GCTTAGAC,-0.195
23,AATATAAG,0.352
24,AATTATCC,0.188

row,Sequence,PBM E-score
1,CGTGACCA,-0.0809
2,CTACTCCC,-0.156
3,GACGGGTA,-0.0938
4,ACGCGGCA,0.28
5,CGGAGAGC,-0.0924
6,CCTGCTTA,-0.0696
7,GAAGAACC,-0.119
8,AGCCAGTG,-0.171
9,CATACGTA,0.383
10,CAATATAG,0.0707
11,AAGACGCG,-0.111
12,TCGTCACA,0.368
13,CAGAGGAG,-0.0824
14,TCAATCGA,0.249
15,CACTGACC,-0.133
16,AAGTACCT,-0.196
17,AAAAGTGA,0.306
18,ATGTTTCG,0.263
19,AGTAATTC,0.189
20,CCTCCCTC,-0.162
21,CAGGTGAC,0.258
22,GTTCGTCA,0.269
23,AGACGTAC,-0.0375
24,CGTCATGA,0.461

row,Sequence,PBM E-score
1,TGTAATAA,0.329
2,GTATGTCA,0.422
3,AATTCGTC,0.316
4,CCCGCCGC,0.126
5,AATATTAA,0.334
6,GAAAGGTC,-0.196
7,CCTCACCC,0.0853
8,ATAAGCTC,-0.0286
9,GACGTCAC,0.495
10,ATGCCGTA,0.372
11,CCGATAGA,-0.124
12,GGAGTTTA,0.00491
13,ATCACGTG,0.135
14,TTTAAAAA,0.0985
15,GATAATTA,0.322
16,CTGTCATC,0.186
17,TATTACGA,0.283
18,GTGACTCA,0.228
19,CTCACGTA,-0.00865
20,GCGGGGTA,-0.201
21,AATTGCGT,0.315
22,GATACGGA,0.111
23,ATTGACGC,0.265
24,CTGATTAA,0.161

row,Sequence,PBM E-score
1,GCGCGTAA,0.224
2,ATCATCAA,0.326
3,GAGATTAC,0.312
4,ACTACGTG,-0.0819
5,GGAAAAGA,0.0532
6,AACTTGCT,-0.117
7,GTAATCAC,0.225
8,GCATAATA,0.227
9,AGGGACGA,0.0201
10,CCTCAGAA,-0.0484
11,CCCAAAAC,0.105
12,AATTGTCG,0.0471
13,AAGGAGGG,-0.0908
14,GATAATAA,0.098
15,AGCGTCAA,0.269
16,CAAGGCAG,-0.119
17,ACACACCT,0.0393
18,GGATCTAA,-0.0815
19,CCTCCTAG,-0.121
20,ACATCACC,0.417
21,GCCATCAA,-0.169
22,AGCTGACC,-0.126
